PNC inhibitor – inhibitors of perinucleolar compartment assembly | PC3M PTB-GFP, PNC prevalence imaging, 16 h; active compounds read low | activity change (PNC), negative = inhibition, % at 10 µM | hit rate 3.1% among 140,000;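 active = readout at or below -70, meaning at least 70% loss of cells showing the perinucleolar compartment, a nuclear body marking cancer cells; inconclusive = readout between -30 and a set limit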
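Read-out is percentage of cells bearing a perinucleolar compartment, from automated 20x imaging of fixed, Hoechst-stained PC3M PTB-GFP cells. Cells were seeded 4 h, then exposed 16 h to compound (23 nl of library stock) in duplicate plates.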
NPSR antag – neuropeptide S receptor (human) antagonism, cAMP; CHO-NPSR cells, cAMP TR-FRET, antagonist mode; AID 1461; Q6W5P4; hit rate 1% among 220,000; Potency, µM (top dose mostly 38.3 µM), usual class: inhibitors; active = well fitted curve in the direction sought with a large enough effect; inconclusive = small, poorly fitted or top-dose-only effect, or another doubt; inactive = no such curve, though single readings can be large; an effect the other way counts as inactive or inconclusive; note: nearly all actives have a fitted effect of over 50% in size
Target sequence (Q6W5P4 whole entry, looked up): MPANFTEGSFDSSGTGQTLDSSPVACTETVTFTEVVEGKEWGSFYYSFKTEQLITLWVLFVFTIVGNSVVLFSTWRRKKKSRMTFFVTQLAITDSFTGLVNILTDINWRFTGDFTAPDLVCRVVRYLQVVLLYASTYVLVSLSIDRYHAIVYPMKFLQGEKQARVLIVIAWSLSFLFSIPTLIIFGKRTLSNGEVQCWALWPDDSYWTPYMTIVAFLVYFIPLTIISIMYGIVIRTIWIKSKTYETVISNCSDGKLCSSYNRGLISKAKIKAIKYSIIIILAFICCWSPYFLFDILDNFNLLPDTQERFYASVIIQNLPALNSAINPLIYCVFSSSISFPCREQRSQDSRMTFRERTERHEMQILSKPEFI
IMPase Li inh – IMPase inhibition in cells with lithium potentiation; CHO-M1 cells, IP1 TR-FRET (IP-One), carbachol + lithium; Potency, µM (doses to about 59.4 µM), actives largely listed as inhibitors; hit rate 0.35% among 210,000; active = well fitted curve in the direction sought with a large enough effect; inconclusive = small, poorly fitted or top-dose-only effect, or another doubt; inactive = no such curve, though single readings can be large; an effect the other way counts as inactive or inconclusive;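 note: IP1 builds up when IMPase is blocked and the TR-FRET signal falls; nearly all actives have a fitted effect of over 50% in size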
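CHO cells stably expressing M1 receptor (2000/well) were cultured 16–30 h, then exposed to compounds with a small lithium addition for 30 min at 37C. IP1 was measured by TR-FRET competition; AC50 from Hill fits.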
IMPase cell inh – cell-permeable inhibitors of inositol monophosphatase (IMPase); CHO-M1 cells, IP1 accumulation, HTRF TR-FRET ratio; P97697; inhibition (IP1 accumulation), % at 46.1 µM; 120,000 tested, under 10 active; active = well fitted curve in the direction sought with a large enough effect in the signal ratio, not every such curve was filed as active; inconclusive = small, poorly fitted or top-dose-only effect, or a change in a side signal; inactive = no such curve, though single readings can be large or run the other way; the % refers to the signal ratio;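 note: cells stimulated with carbachol in lithium chloride buffer; higher means more IMPase inhibition seen as more IP1 and lower FRET ratio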
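CHO-M1 cells (CHO stably expressing M1 receptor), compound up to 46 uM final, stimulated with carbachol (50 uM as added) in buffer with 50mM LiCl, pH 7.4, 30 min at 37C. Cytosolic IP1 read by TR-FRET; AC50 from Hill fits.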
HPGD block – HPGD (human) dehydrogenase inhibition; purified HPGD, NADH fluorescence kinetic, PGE2 substrate; Potency, µM, usual class: inhibitors; hit rate 4.3% among 150,000; AID 894
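20 nM HPGD preincubated 15 min at room temperature with compound in 50 mM Tris-HCl pH 8, 0.01% Tween 20. Started with 1 mM NAD+ and 30 uM prostaglandin E2; NADH fluorescence (360/450 nm) read 5 times over 30-s intervals, last minus first.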
ALDH1A1 inh – ALDH1A1 (human) enzyme inhibition. AID 1030. hit rate 7.3% among 220,000. P00352. Purified ALDH1A1, NADH fluorescence, propionaldehyde substrate. Potency, µM (top dose mostly 75.3 µM), actives largely listed as inhibitors
A number is an active result; - = inactive; ? = inconclusive; . = no result shown; ! = not confirmed by another sample; [ ] = another dose, or the depositor's remark. Only some compounds are listed: those with a hit (about 11% of all), similar ones and a draw of the others. Unless noted, calls come from the whole dose curve; as a rule, active = well fitted inhibition curve with a large enough effect (not every such curve was filed as active); inconclusive = small, poorly fitted or top-dose-only effect, or another doubt; inactive = no such curve, though single readings can be large or run the other way.

SMILES	PNC inhibitor	NPSR antag	IMPase Li inh	IMPase cell inh	HPGD block	ALDH1A1 inh
C(/CCc1ccccc1)=N\n1cnnc1	-100	-	-	-	-	-
Cn1c(=O)[nH]c(=O)c2c1nc(NCCCn1ccnc1)n2CCOc1ccccc1	-	-	-	-	-	-
Cc1cc(C)cc(NS(=O)(=O)c2cc(C(=O)NCc3ccccn3)ccc2Cl)c1	-	-	-	-	-	-
NC(=O)c1ccc(-c2nc(-c3ccc4c(c3)OCO4)c(-c3ccccn3)[nH]2)cc1	.	.	2.5µM!	-	?	?
CC1CCCN(C(=O)Cn2nnc(-c3cccnc3)n2)C1 (configuration not stated)	-	-[7.67 µM]	-	-	-	-
O=C(CSc1ccc(Cl)cc1)N1CCN(c2ccc([N+](=O)[O-])cc2Cl)CC1	-	?	-	-	-	20µM
CN(C)c1ccc(NC(=O)CN2C(=O)CC(c3ccccc3)=Nc3ccccc32)cc1	?	-	-	-	-	-
CCCCOc1ccc(CN2CCC(O)CC2)cc1	-100	-	-	-	-	32µM
CC(C)(Cc1ccc(O)cc1)NC(=O)CC(=O)N/N=C/c1ccc([N+](=O)[O-])cc1	.	-	-	.	.	?
CCN(CC)S(=O)(=O)c1ccc(C)c(NC(=O)c2cc(C)oc2C)c1	.	-	-	.	.	?
COC(=O)COc1ccc(NC(=O)C2CCCO2)cc1 (configuration not stated)	-	-	-	-	16µM	?
Cc1nc([N+](=O)[O-])cn1-c1ccc(N)cc1	?	-	-	-	-	-
O=C(COc1ccccc1F)N1CCN(S(=O)(=O)/C=C/c2ccccc2)CC1	-	-	-	.	-	?
Cc1cccc(C#N)c1NC1=CC(=O)CC(C)(C)C1	-	-	-	-	-	7.9µM
Cc1nc(Nc2c(Cl)cccc2Cl)sc1C(=O)Nc1ccccc1	-	-	-	-	-	14µM
COc1ccc(C(=O)/C=C/c2ccc(OC)c(Cn3nnc4ccccc43)c2)cc1	?	-	-	-	?	11µM
CC(Cn1cnc2ccccc21)C(=O)O (configuration not stated)	-100	-	-	-	-	-
Cc1cc(C(F)(F)F)nc(SCCN2CCOCC2)c1C#N	.	-	-	.	.	22.4µM
O=C(NCCC(c1ccccc1)c1ccccc1)c1ccc(Br)o1	-	?	-	-	14µM	?
O=C(O)CCCC(=O)Nc1ccc(C(=O)N2CCCCC2)c(Cl)c1	?	-	-	-	0.45µM	-
Oc1ccccc1-c1cc(-c2ccccc2)no1	?	-	-	-	1.6µM	-
O=C(O)/C=C\C(=O)Nc1ccc(N2CCN(c3cccc(Cl)c3)CC2)cc1	.	-	-	.	.	28.2µM
O=C(c1cc([N+](=O)[O-])ccc1Cl)N1CCN(c2ccc([N+](=O)[O-])cc2)CC1	-	-	-	.	-	-
CC(C)Oc1cccc(C(=O)NC(=S)Nc2ccc(N3CCN(C)CC3)cc2)c1	.	-	.	.	.	?
O=C(CSc1ccc(-c2ccco2)nn1)c1cccc([N+](=O)[O-])c1	-	-	-	.	-	22µM
SMILES	PNC inhibitor	NPSR antag	IMPase Li inh	IMPase cell inh	HPGD block	ALDH1A1 inh
Cc1ccc2nsnc2c1S(=O)(=O)NC1CC1	-	-	-	-	-	-
CC(=O)c1c(OCC(=O)O)ccc2c(C)cc(=O)oc12	?	-	-	-	-	-
N#C/C(=C\c1ccc(F)c(F)c1)C(=O)NC1CCCCC1	?	-	-	-	-	-
O=C(CN1CCN(S(=O)(=O)c2ccc(Br)cc2)CC1)N/N=C/c1cccnc1	-90.1	-	-	-	-	-
Cc1cc(NC(=NC2CC2)c2ccccc2F)n(-c2ccccc2)n1	.	-	-	.	.	-
O=C(NCCO)c1cc2cc(Cl)cc(Cl)c2oc1=O	.	-	-	.	.	?

Screening results: PubChem BioAssay, National Center for Advancing Translational Sciences (NCATS)
